# Assay outcomes from PubChem BioAssay.
# Sampled rows, rich in hits. Any-hit rate of the full collection: about 17%.
# TDP1 block – blocks human tyrosyl-DNA phosphodiesterase 1; Q9NUW8; recombinant TDP1, AlphaScreen DNA substrate cleavage; Potency, µM (series often up to 130 µM), for the others: top-dose activity change, negative = inhibition, most hits filed as inhibitors; 350,000 tested, 0.28% active; note: % is set by controls: 0 for no effect and ±100 for the full control effect; nearly all actives have a fitted effect of over 40% in size
#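 Compounds were preincubated with Tdp1 (1 nM final) for 15 min at room temperature before substrate (15 nM final) started a 5 min reaction; beads (10 ug/ml final) were then added for 10 min before AlphaScreen detection.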
# TDP1 cell noCPT – qHTS for Inhibitors of human tyrosyl-DNA phosphodiesterase 1 (TDP1): qHTS in cells in absence of CPT. 420,000 tested, 15% active. Potency, µM (doses to about 46.2 µM), for the others: at the highest dose activity change, negative = growth inhibition, hits mostly inhibitors. DT40 Tdp1-/- hTDP1 cells, no CPT, ATP luminescence, 48 h; note: % is set by controls: 0 for no effect and ±100 for the full control effect; nearly all actives have a fitted effect of over 55% in size
#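 Seeded 400 DT40-hTDP1 cells/well (vehicle DMSO, no 20 nM CPT); pinned compounds; ≥48 hr at 37 °C; CellTiter-Glo luminescence as viability measure.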
# DT40 TDP1 CPT – growth inhibition of DT40 Tdp1-/-;hTDP1 cells with camptothecin (screen for TDP1 inhibitors). chicken DT40 Tdp1-/-;hTDP1 cells + 20 nM CPT, ATP luminescence, 48 h. Potency, µM (titrated, usually from 46.2 µM), for the others: at the top dose activity change, negative = growth inhibition, most hits filed as inhibitors. 420,000 tested, 12% active. AID 686979; note: % is set by controls: 0 for no effect and ±100 for the full control effect; nearly all actives have a fitted effect of over 55% in size
#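 Chicken DT40 Tdp1-/- cells stably complemented with human TDP1 were seeded at 400 cells/well in medium containing 20 nM camptothecin, exposed to pin-transferred compounds, and grown at 37 °C for at least 48 hr. Viability was read as ATP luminescence.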
# ClpP mod – qHTS Assay for Activators of ClpP. 340,000 tested, 1.9% active. ATP-dependent Clp protease proteolytic subunit (Bacillus subtilis (strain 168)), P80244. purified B. subtilis ClpP, FRET peptide cleavage, 20 min. Potency, µM (doses to about 57.5 µM), for the others: top-dose activity change, negative = active; active = well fitted falling curve with a large enough effect; inconclusive = small, poorly fitted or top-dose-only effect; inactive = no such curve, though single readings can be large or run the other way; note: the source files actives as falling curves though it sought activators and does not explain the sign; nearly all actives have a fitted effect of over 65% in size
# Target sequence (P80244 whole entry, looked up): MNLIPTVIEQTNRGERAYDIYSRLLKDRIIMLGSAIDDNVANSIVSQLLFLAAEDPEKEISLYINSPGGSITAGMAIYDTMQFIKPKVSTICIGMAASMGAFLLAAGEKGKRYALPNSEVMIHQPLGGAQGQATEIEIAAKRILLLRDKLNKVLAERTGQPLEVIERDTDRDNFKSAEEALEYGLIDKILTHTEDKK
#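 ClpP 10 microg/mL final, pH 8 Tris/KCl buffer with BSA, glycerol, Tween-20; compound pinned in; FRET-FV substrate; RT 20 min; Ex320/Em430; ΔFRET vs ADEP 5.8 microM, DMSO, no enzyme.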
# Starred values were filed as active, the others as inactive; ? = inconclusive; nt = not tested or not shown; [ ] = remark or other dose. Unless noted, calls come from the whole dose curve; as a rule, active = well fitted curve in the direction sought with a large enough effect; inconclusive = small, poorly fitted or top-dose-only effect, or another doubt; inactive = no such curve, though single readings can be large; an effect the other way counts as inactive or inconclusive. Potency is the fitted concentration of half-maximal effect.
SMILES,TDP1 block,TDP1 cell noCPT,DT40 TDP1 CPT,ClpP mod
COc1ccc2c(C(=O)c3ccc(Cl)cc3)c(C)n(CC(=O)O)c2c1,nt,-19%,-4%,nt
CCCCC1(CC)COP(=O)(OCC(Cl)(Cl)Cl)OC1 (configuration not stated),nt,-2%,-1%,nt
NC(=O)c1c(NC(=O)c2ccc(S(=O)(=O)N(CCCl)CCCl)cc2)sc2c1CCCCC2,1%,15µM*,10µM*,21%
Cc1ccc(C=C2C(Cl)=C(Cl)C(Cl)=C2Cl)cc1,nt,5.2µM*,3.3µM*,nt
CC1CN1c1cc2c(c3c1ccn3C)C1CCC2C1 (configuration not stated),nt,8.2µM*,7.3µM*,1%
c1ccc2c(CN3CCCCC3)c[nH]c2c1,2%,?,8.2µM*,2%
CC(C)CC(N)c1csc(NC(=O)Nc2ccccc2-c2ccccc2)n1 (configuration not stated),nt,18µM*,23µM*,-5%
COc1ccc(-c2cc3nc(NCc4ccc(N(C)C)cc4)n(C)c(=O)c3s2)cc1OC,nt,-25%,?,4%
COc1ccc(CCNc2nccn(-c3ccc(C)c(C)c3)c2=O)cc1OC,11%,13µM*,15µM*,-10%
CCOc1ccc2nc(NC(=O)c3cccn(Cc4ccc(Cl)cc4)c3=O)sc2c1,4%,0%,0%,-9%
C=CCN(CC=C)Cc1c[nH]c2ccccc12,10%,?,12µM*,0%
O=C(Nc1ccccc1)N1CCCC2(CCN(C(=O)Oc3ccccc3)CC2)C1,nt,?,13%,nt
CC(C)CC(N)C1(c2ccc(Cl)cc2)CCC1 (configuration not stated),4%,nt,nt,nt
COc1ccc2c(c1OC)C(=O)O[C@H]2[C@H]1c2cc3c(cc2CCN1C)OCO3,13%[21 µM],nt,nt,nt
O=C1NC(=O)C(CCc2ccncc2)(CCc2ccncc2)C(=O)N1Cc1ccc(F)cc1,0%,?,15µM*,nt
CC(=O)O[C@H]1C(=O)[C@@]2(C)C([C@H](OC(=O)c3ccccc3)[C@]3(O)C[C@H](O)C(C)=C1C3(C)C)[C@]1(OC(C)=O)CO[C@@H]1C[C@H]2O (some centres not stated),nt,5.8µM*,7.3µM*,1%
COc1ccc(OC)c(CC(C)N)c1 (configuration not stated),nt,-16%[92.5 µM],-19%[92.5 µM],nt
CCN1CCN(S(=O)(=O)c2ccc(Cl)c(C(=O)Nc3ccc(C(=O)N(CC)CC)cc3)c2)CC1,-1%,?,15µM*,1%
Cc1ccc([C@@H]2CC(=O)[C@@H]3CN(S(=O)(=O)c4ccccc4C)[C@H](c4ccc(Cl)cc4)C[C@@H]3N2S(=O)(=O)c2ccc(C)cc2)cc1,nt,26µM*,?,1%
CCCCCCn1c(=O)c(C(=O)Nc2ncccc2C)c(O)c2ccccc21,nt,1.6µM*,4.1µM*,-28%
O=C1CC(N2CC=C(c3ccccc3)CC2)C(=O)N1c1ccc(F)cc1 (configuration not stated),8%,18µM*,15µM*,-5%
OCCBr,5%,nt,nt,nt
COc1cc2cc(C(=O)N3CC(COS(C)(=O)=O)c4ccc(O)cc43)[nH]c2c(OC)c1OC (configuration not stated),nt,-104%,-102%,2%
COC(=O)COc1ccc(C[C@@H](C)NC[C@H](O)c2cccc(Cl)c2)cc1,8%,nt,nt,nt
Cc1ccc(-n2nc(C)cc2NC(=O)COc2cc(C)cc3oc(=O)c4c(c23)CCC4)cc1,5%,29µM*,?,25µM*
SMILES,TDP1 block,TDP1 cell noCPT,DT40 TDP1 CPT,ClpP mod
C[C@H]1O[C@@H](O[C@H]2[C@@H](O)C[C@H](O[C@H]3[C@@H](O)C[C@H](O[C@H]4CC[C@]5(C)C6CC[C@]7(C)[C@@H](C8=CC(=O)OC8)CC[C@]7(O)C6CC[C@@H]5C4)O[C@@H]3C)O[C@@H]2C)C[C@H](O)[C@@H]1O (some centres not stated),14%[56.1 µM],0.38µM*,0.34µM*,nt
Oc1ccc2c3c1O[C@H]1[C@@H](O)CC[C@@]4(O)C(C2)N(CC2CCC2)CCC314 (some centres not stated),9%[56.1 µM],-8%,2%,0%
COc1cccc(Oc2c(C)oc3cc(OC(=O)N(C)C)ccc3c2=O)c1,-12%,-15%,?,1%
O=C(N=Nc1c(O)[nH]c(=O)[nH]c1=O)C1COc2cc3ccccc3cc2O1 (configuration not stated),7%,?,18µM*,nt
CCN1C[C@@]2(COC(=O)c3ccccc3N3C(=O)CC(C)C3=O)CC[C@H](OC)[C@]34C5C[C@@H]6[C@@H](OC)C[C@@](O)(C5[C@H]6OC)[C@@](O)(C13)[C@@H](OC)C24 (some centres not stated),-9%[56.1 µM],0%,-6%,nt
c1ccc(N2CCC3(CCNCC3)CC2)cc1,nt,18µM*,-102%,nt
CN(C)C1C(=O)C(C(N)=O)=C(O)[C@@]2(O)C(=O)C3=C(O)c4c(O)cccc4[C@@](C)(O)C3CC12 (some centres not stated),-7%[56.1 µM],?,?,nt
Cc1cc(C)c(C(=O)CN2CCOCC2)c(C)c1,1%,-21%,-19%,32µM*
COc1ccc(C(=O)CN2CCOCC2)cc1,nt,-5%,-21%,-3%
CC[C@@H](CO)NC(=O)[C@H]1C=C2c3cccc4[nH]cc(c34)C[C@H]2N(C)C1,5%,-19%,5%,nt
CS(=O)(=O)c1ccc(C2=C(CNC(=O)c3ccc([N+](=O)[O-])cc3)[C@H]3CC[C@@H](C2)N3CCOc2ccccc2)cc1,nt,15µM*,?,-2%
Cc1cccc(-n2c(-c3ccc([N+](=O)[O-])cc3)nc3ccccc3c2=O)c1,-3%,8.2µM*,?,nt
COc1ccc(-c2nnc3sc(C4CCCCC4)nn23)cc1OC,4%,15µM*,18µM*,1%
CC(N)[C@H](O)c1ccccc1 (some centres not stated),14%[56.1 µM],0%,3%,nt
COc1ccccc1S(=O)(=O)N(C)C[C@@H]1Oc2cc(C#CCC(C)C)ccc2S(=O)(=O)N([C@H](C)CO)C[C@@H]1C,nt,?,?,-2%
CNc1ccc(C(=O)CC(O)CCC(C)C2OC(=O)CC(O)CC(=O)CC(O)CC(O)CC(O)CC(O)CC3(O)CC(O)C(C(=O)OC)C(CC(O[C@@H]4OC(C)C(O)C(N)C4O)/C=C/C=C/C=C/C=C/C=C/C=C/C=C/C2C)O3)cc1 (some centres not stated),6%[56.1 µM],nt,nt,nt
ClCCN(CCCl)c1ccc(C=Nc2ccncc2)cc1,nt,11µM*,?,-6%
O=C1C(Br)C2CCC1C2C(=O)O (configuration not stated),nt,0%,-2%,-1%
Cc1nc2c(=O)n(C)c(=O)nc-2n(C)n1,6%,0.52µM*,0.41µM*,1%
O=C(Cn1c(=O)oc2cc(S(=O)(=O)N3CCCCCC3)ccc21)NCc1ccccc1Cl,2%,7.3µM*,9.2µM*,2%
Cc1ccc(S(=O)(=O)N2CCCCC2)cc1NC(=O)CSc1ncnc2ccccc12,8%,18µM*,26µM*,1%
Cc1ccc(S(=O)(=O)N2Cc3ccccc3-n3nncc3C2)cc1,nt,?,?,0%
CNC1C2CN3CCC(O2)C13 (configuration not stated),11%[56.1 µM],-3%,2%,nt
